This is a sample that favours compounds with a hit; in the whole collection about 7.8% have one here.
sEH inhibitor: soluble epoxide hydrolase inhibitors, primary screen, biochemical, human sEH. recombinant human sEH enzymatic activity assay. inhibition, % at 2 µM. 91,000 tested, 0.34% active; in the data active = inhibition above about 80%
Target sequence (P34913 whole entry, looked up): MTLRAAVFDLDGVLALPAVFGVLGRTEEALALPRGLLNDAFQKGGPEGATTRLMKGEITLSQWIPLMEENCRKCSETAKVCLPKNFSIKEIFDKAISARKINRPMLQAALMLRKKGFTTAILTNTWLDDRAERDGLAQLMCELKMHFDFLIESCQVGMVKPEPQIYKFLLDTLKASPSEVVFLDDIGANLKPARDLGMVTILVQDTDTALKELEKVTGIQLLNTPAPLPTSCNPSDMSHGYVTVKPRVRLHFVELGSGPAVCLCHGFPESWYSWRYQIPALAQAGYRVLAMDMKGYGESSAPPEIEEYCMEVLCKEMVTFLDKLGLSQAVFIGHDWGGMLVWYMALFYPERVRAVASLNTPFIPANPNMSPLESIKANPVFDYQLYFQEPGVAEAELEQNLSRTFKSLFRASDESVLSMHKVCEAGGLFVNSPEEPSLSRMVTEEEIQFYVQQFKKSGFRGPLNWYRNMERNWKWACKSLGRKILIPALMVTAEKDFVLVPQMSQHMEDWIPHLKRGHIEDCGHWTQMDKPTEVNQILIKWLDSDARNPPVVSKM
PostGolgi ctrl: growth inhibition of yeast control strain, primary screen, counter-screen for post-Golgi transport modulator project; 98,000 tested, 5% active; inhibition, % at 10 µM; efflux-deficient yeast background strain, growth absorbance A615, 16 h
PostGolgi yeast: phenotypic screen on post-Golgi transport, primary screen. inhibition, % at 10 µM. post-Golgi transport phenotypic cell assay. 98,000 tested, 0.9% active;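 note: yeast cells grown in 1536-well plates; yeast grown about 18 h at 30C before absorbance read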
Cav32 inh: Cav3.2 calcium influx blockers – cell-based, Fluo-4 calcium fluorescence, FDSS, MLSMR library, primary screen; AID 449739, 2010; Voltage-dependent T-type calcium channel subunit alpha-1H (Homo sapiens), O95180; 100,000 tested, 4% active; B-score at 10 µM; Cav3.2-expressing cells; active compounds read low;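 active = single-dose well whose peak fluorescence ratio is a statistical outlier from its plate by either plate-standardised score or position-corrected B-score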
sEH activator: soluble epoxide hydrolase activators, primary screen, biochemical, human sEH | purified human sEH enzymatic activity, activator screen | 91,000 tested, 0.04% active | AID 717, 2007 | activation, % at 2 µM | Bifunctional epoxide hydrolase 2 (Homo sapiens), P34913; in the data active = activation above about 37%
* hit, by the source's call. Cut-off read from the data, not from the text of the source, unless noted: active = inhibition above about 30%; inactive = the rest.

`COC(=O)C1=C(C)NC2=C(C(=O)CCC2)C1c1coc2ccccc2c1=O` (stereo not given) gave PostGolgi ctrl -8, PostGolgi yeast 2 and Cav32 inh 0.52.
Screening Cn1c(=O)c2c(nc(NCc3ccc4c(c3)OCO4)n2Cc2ccccc2F)n(C)c1=O returned sEH inhibitor -3, PostGolgi ctrl 17, PostGolgi yeast -6, Cav32 inh -0.87 and sEH activator 5.
Screening Cc1ccc(NC(=O)NNC(=O)Cn2nc(-c3ccccc3)c(-c3ccccc3)c(C#N)c2=O)cc1 returned sEH inhibitor 1, PostGolgi ctrl -1, PostGolgi yeast 4, Cav32 inh -7* and sEH activator -1.
O=C(Nc1ccccc1N1CCN(C(=O)c2ccccc2)CC1)c1cc(Br)ccc1Cl was read as sEH inhibitor 16, PostGolgi ctrl 31*, PostGolgi yeast 8, Cav32 inh -1.9 and sEH activator -13.
For CCOC(=O)c1cc(-c2ccc(F)cc2)n(CC(=O)Nc2nccs2)c1C the results were sEH inhibitor -13 and sEH activator 12.
`CCn1[nH]c(=O)c(=Nc2c(C)n(C)n(-c3ccccc3)c2=O)cc1-c1ccc(Cl)cc1` gave sEH inhibitor 22, PostGolgi ctrl -4, PostGolgi yeast 6, Cav32 inh -3.7 and sEH activator -20.
`Cc1oc(-c2ccccc2F)nc1CS(=O)(=O)CC(=O)N1CCc2ccccc21` gave PostGolgi ctrl 10, PostGolgi yeast -6 and Cav32 inh -4.7*.
Screening CC12CC(NC(=O)N1c1cccc(C(=O)N3CCN(c4ccccc4)CC3)c1)c1ccccc1O2 (stereo not given) returned sEH inhibitor -4, PostGolgi ctrl 1, PostGolgi yeast 3, Cav32 inh -5.4* and sEH activator 6.
`c1ccc2c(c1)ncn2-c1ncnc2sc3c(c12)CCCC3` gave sEH inhibitor 13, PostGolgi ctrl 13, PostGolgi yeast -9, Cav32 inh -1.3 and sEH activator -10.
For Cn1nc(C(F)(F)F)c(C(=O)Nc2cccc(Cl)c2)c1Cl the results were PostGolgi ctrl 5, PostGolgi yeast 13 and Cav32 inh -0.74.
Screening O=c1c2ccccc2nc(SCc2nc3ccccc3s2)n1Cc1ccco1 returned sEH inhibitor 11, PostGolgi ctrl 14, PostGolgi yeast 5, Cav32 inh -1.7 and sEH activator -9.
`c1ccc(CN2CCN(c3nc4ccccc4n4cnnc34)CC2)cc1` gave sEH inhibitor 7, PostGolgi ctrl 34*, PostGolgi yeast -4, Cav32 inh -1.3 and sEH activator -4.
Fc1ccc(C2=Nn3c(nnc3-c3n[nH]c4c3CCC4)SC2)cc1 was read as sEH inhibitor 2, PostGolgi ctrl 17, PostGolgi yeast 16 and sEH activator -1.
For CC1CCc2sc(C(=O)NCc3ccc(F)cc3)cc2C1 (stereo not given) the results were sEH inhibitor 12, PostGolgi ctrl 13, PostGolgi yeast -5, Cav32 inh -2 and sEH activator -14.
`CC1CCN(C(=O)CSc2nnc(-c3cc4ccccc4cc3O)n2Cc2ccco2)CC1` gave sEH inhibitor -4, PostGolgi ctrl 39*, PostGolgi yeast 0, Cav32 inh 0.25 and sEH activator 3.
`CC(C)Cc1nc(N2CCN(C(=O)c3ccco3)CC2)c(C#N)c2c1CCC2` gave sEH inhibitor 9, PostGolgi ctrl 14, PostGolgi yeast 1, Cav32 inh -7.9* and sEH activator -7.
`CC(=O)NCC12CC3CC(C1)CC(C(=O)O)(C3)C2` gave sEH inhibitor -12, PostGolgi ctrl 2, PostGolgi yeast 4, Cav32 inh -0.15 and sEH activator 9.
`Cn1nnnc1SCC(=O)N1c2ccccc2CCc2ccccc21` gave sEH inhibitor 18, PostGolgi ctrl 3, PostGolgi yeast -2, Cav32 inh 0.0083 and sEH activator -14.
`CC(=O)Nc1c(C(=O)N2CCCCCC2)cnn1-c1ccccc1Cl` gave sEH inhibitor 6, Cav32 inh 1.3 and sEH activator -3.
CCCCOc1ccc(C(=O)N/C(=C\c2ccc(OC)cc2)C(=O)OCc2ccco2)cc1 was read as sEH inhibitor 16, PostGolgi ctrl 21, PostGolgi yeast -3, Cav32 inh -8.6* and sEH activator -14.
`O=C(Nc1ccc(NC(=S)NC(=O)C(c2ccccc2)c2ccccc2)cc1)c1ccccc1` gave sEH inhibitor 36, Cav32 inh -4.3* and sEH activator -36.
`CCC(=O)Nc1nc(=S)ss1` gave sEH inhibitor 1, PostGolgi ctrl 4, PostGolgi yeast -2, Cav32 inh -0.4 and sEH activator -2.
`CCOc1ccc(-c2nnc(NC(=O)c3ccc(OCC(C)C)c(OC)c3)o2)cc1` gave PostGolgi ctrl 4, PostGolgi yeast 18 and Cav32 inh -4.2*.
For CC1(c2cnc(Nc3ccccc3)s2)CCC(=O)O1 (stereo not given) the results were sEH inhibitor 9, PostGolgi ctrl 39*, PostGolgi yeast -5, Cav32 inh 0.83 and sEH activator -9.
Clc1ccsc1-c1csc(-c2cccnc2)n1 was read as sEH inhibitor -6, PostGolgi ctrl 85*, PostGolgi yeast 81*, Cav32 inh 0.36 and sEH activator 5.
Screening O=C(c1cccc(Br)c1)N1CCN(C(=O)N2CCOCC2)CC1 returned sEH inhibitor 2, Cav32 inh 0.86 and sEH activator -2.
COc1ccccc1-c1cc(C(=O)NCc2ccccc2)no1 was read as sEH inhibitor 13, PostGolgi ctrl 26, PostGolgi yeast 9, Cav32 inh -3.9 and sEH activator -13.
O=C(Cn1c(=O)n(Cc2ccco2)c(=O)c2c3c(sc21)CCCCC3)Nc1ccccc1 was read as sEH inhibitor 4, PostGolgi ctrl 6, PostGolgi yeast -3, Cav32 inh -4.5* and sEH activator -5.
Cc1[nH]c2ccccc2c1C(=O)CSc1nc2cc(S(=O)(=O)N3CCCCC3)ccc2o1 was read as sEH inhibitor -2, PostGolgi ctrl 9, PostGolgi yeast 12, Cav32 inh -3.6 and sEH activator 5.
CCOc1cc(C)c(S(=O)(=O)Nc2ccc(Cl)cn2)cc1C was read as PostGolgi ctrl 58*, PostGolgi yeast 1 and Cav32 inh -0.084.
For CCCCOC(=O)Nc1cc(Cl)ccc1C the results were sEH inhibitor 10, PostGolgi ctrl 11, PostGolgi yeast 2, Cav32 inh -1.8 and sEH activator -8.
Screening COC(=O)C1=CN(CCCN2CCCC2=O)C=C(C(=O)OC)C1c1ccccc1C(F)(F)F returned sEH inhibitor -3, PostGolgi ctrl 3, PostGolgi yeast 36*, Cav32 inh 0.8 and sEH activator 3.
`COc1ccc(C2NC(=O)N(CCCC(=O)O)C(C)=C2C(=O)OCc2ccccc2)cc1` (stereo not given) gave Cav32 inh 1.1.
CCCc1cc(Nc2ccccc2OCC)n2ncnc2n1 was read as sEH inhibitor -22, PostGolgi ctrl 4, PostGolgi yeast 0, Cav32 inh 0.073 and sEH activator 24.
